# Bioassay records as filed in PubChem BioAssay.
# RXFP1 ag: RXFP1 (human) receptor agonism; HEK293T-RXFP1 cAMP TR-FRET, 30 min; response scale: percent of porcine relaxin response, buffer zero; AID 2676; 370,000 tested, 0.3% active; Q9HBX9; Potency, µM (titrated, usually from 57.5 µM), for the others: at the highest dose activation, hits mostly activators; further: potency means the concentration at half of the fitted maximal effect; on the % scale 0 is the no-effect control and ±100 the full control effect; nearly all actives have a fitted effect of over 60% in size
#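 HEK293 cells stably expressing RXFP1, treated 30 min at 37C with compounds plus PDE4 inhibitor Ro 20174; cAMP measured by HTRF TR-FRET. Normalized to buffer and 29 nM porcine relaxin; EC50 by Hill fit.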
# RXFP1 antag: antagonists of human relaxin receptor RXFP1; Q9HBX9; HEK293-RXFP1, relaxin-stimulated cAMP HTRF, 30 min; stronger effect = lower value; activity change, negative = inhibition, % at 57.5 µM; 350,000 tested, 0.59% active;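 active means activity change of -60% or lower, but not beyond a set lower limit; inconclusive means change between -60% and -40%, or beyond the set limit; inactive means change above -40%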; further: on the % scale 0 is the no-effect control and ±100 the full control effect
# Glioma ERSR ind: inducers of ER stress response in human glioma cells. U87-MG GRP78 promoter luciferase reporter, 16 h. Potency, µM, for inactives: top-dose activation, most hits filed as activators. 420,000 tested, 0.02% active. AID 602332; further: potency means the concentration at half of the fitted maximal effect; series mostly up to about 76 µM; % of control where 0% means no effect; nearly all actives have a fitted effect of over 35% in size
#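 Stably transfected U87-MG human glioma cells carrying a GRP78-based luminescent sensor were seeded at 1000 cells/well, pin-dosed with compounds and incubated 16 h. Luciferase reagent was then added, and end-point luminescence was read after 10 min at room temperature.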
# PTHR1 ag: agonists of human PTHR1 parathyroid hormone receptor | Q03431 | HEK293 GP2 PTHR1 cells, GloSensor cAMP luminescence, 1 h | Potency, µM (top dose mostly 115 µM), inactives show at the highest dose activation, usual class: activators | 410,000 tested, 0.075% active; further: potency means the concentration at half of the fitted maximal effect; nearly all actives have a fitted effect of over 55% in size
#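 HEK-293-derived GP2 cells expressing PTHR1 and a GloSensor cAMP reporter, 3,000/well, plated overnight, given luciferin plus IBMX (each 0.5 mM as added) for 1 h at 37 °C, then compound for 1 h at 37 °C. Luminescence was read after 15 min at room temperature.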
# hERG WT inh: inhibitors of human wildtype KCNH2 potassium channel; activity change, % at 1.84 µM; AID 720551; 340,000 tested, 0.37% active; Q12809; U2OS, BacMam KCNH2, thallium flux FluxOr; stronger effect = lower value;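 active means maximum activity change below -70%; inconclusive means maximum activity change between -70% and -50%; inactive means maximum activity change above -50%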; further: on the % scale 0 is the no-effect control and ±100 the full control effect
#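 U2OS cells were transduced with wild-type KCNH2 virus (2.03 x 10^8 / mL) for 4 h at room temperature, then cultured overnight at 37 C. Thallium flux was read with FluxOr dye. Rate constants were normalized to DMSO controls.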
# KCNH2 3.1 block: KCNH2 3.1 (human) potassium channel inhibition; U2OS KCNH2 3.1, thallium flux FluxOr; stronger effect = lower value; activity change, % (tested at about 1.8 µM); 340,000 tested, 0.95% active;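 active means maximum activity change below -70%; inconclusive means maximum activity change from -70% to -50%; inactive means maximum activity change above -50%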;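 further: thallium influx rate constant from kinetic fluorescence after stimulation buffer; on the % scale 0 is the no-effect control and ±100 the full control effect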
#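 Kinetic fluorescence (2 min after stimulation buffer) measures Tl+ influx through KCNH2 3.1 expressed by viral transduction in U2OS cells; the rate constant is normalized against DMSO controls serving as positive and negative references.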
# Numbers without * were called inactive; i = inactive; ? = inconclusive; · = no result given. Hits are enriched below; roughly 1.4% of the tested compounds scored in any of these assays. Unless noted, the call rests on the fitted dose curve; in most records, active means well fitted curve in the direction sought with a large enough effect; inconclusive means small, poorly fitted or top-dose-only effect, or another doubt; inactive means no such curve, though single readings can be large; an effect the other way counts as inactive or inconclusive.
SMILES,RXFP1 ag,RXFP1 antag,Glioma ERSR ind,PTHR1 ag,hERG WT inh,KCNH2 3.1 block
Cc1ccc(-n2c(O)c(/C=N/Nc3ccccc3)c(=O)[nH]c2=O)cc1C,0%,-70*,0%,-4%,-8,-4
CN1CC(C(=O)c2ccc([N+](=O)[O-])cc2)C(c2ccc(Cl)cc2)C1 (stereo not given),0%,-7,-5%,i,-13,-73*
N#CC1c2ccccc2-n2nncc2CN1S(=O)(=O)c1ccccc1 (stereo not given),·,·,-4%,i,4,33
CS(=O)(=O)c1ccc(C2=C(CNC(=O)c3ccc([N+](=O)[O-])cc3)[C@H]3CC[C@@H](C2)N3CCOc2ccccc2)cc1,·,-18,-1%,-20%,-92*,-110*
Cc1ccccc1-c1nn2c(=O)cc(CN3CCN(C(=O)COc4ccccc4Cl)CC3)nc2s1,3%,·,-2%,-79%,·,·
